A word on the AC50: it is the concentration at which the activity in the assay is half-maximal.

Results filed as inconclusive are left out. Where a structure was tested more than once in an assay, its records may differ in their call. Active and inactive are the calls of the source. How the source made its calls: active means hit-call score of the fitted dose curve at least 0.9, where 1 is the maximum; inconclusive means response in the unintended direction; inactive means score below 0.9.

The assay is described as follows: TOX21_p53_BLA_p3_viability: Viability Assessment in the Tox21 HCT-116 p53 Agonism Beta-lactamase Assay, Phase 3 (AID 2283593).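 Further: cells exposed to compound for 16 h before reading.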 Summed up: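 HCT116 cells, 4000/well, dosed 5 h after plating by pin transfer (217-fold dilution from DMSO stock) and incubated 16 h at 37C, 5% CO2. Viability read as ATP luminescence with CellTiter-Glo after 30 min at room temperature.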
Consider `CC(C)(CO)COC(=O)C(C)(C)CO`, for which the call was inactive. For the compound `CC(Cl)COP(=O)(OCC(C)Cl)OCC(C)Cl` (stereo unspecified), the result was inactive.

On to `C[Si](C)(C)N[Si](C)(C)C`, for which the compound was called inactive. On to `CC1=CCC(C(C)C)C=C1` (stereo unspecified), for which the compound was called inactive. On to `C=CC(C)(CCC=C(C)C)OC(=O)C=Cc1ccccc1` (stereo unspecified), for which the compound was called inactive. As for `CN(C)c1ccc2nc3ccc(=[N+](C)C)cc-3sc2c1`, the AC50 is 23 µM (active) and the compound was classed as inactive.

For `COCC(=O)O`, the compound was called inactive. Consider `CC1(C)[C@@H]2CC[C@@]1(C)C(=O)C2`, for which the compound was called inactive.

Take `CC1C(C)(C)C2=C(C(=O)CCC2)C1(C)C` (stereo unspecified): the compound was called inactive. For `CCCCCCCCCCCCCCCCCCOS(=O)(=O)O`, the concentration at half-maximal activity (AC50) was 66.9 µM (active). As to `C=C1C[C@H]2[C@@H]3C=C(C)C4=CC(=O)CC[C@]4(C)[C@H]3CC[C@]2(C)[C@@]1(OC(C)=O)C(C)=O`, the result was inactive. Turning to `CCOC(=O)c1ccc(C)cc1`, the compound was called inactive. With `CC(=O)CC(=O)Nc1ccccc1C`, the outcome was inactive.

For the compound `CC(=O)OC1CCCCC1C(C)(C)C` (stereo unspecified), the compound was classed as inactive. On to `C=C(C)C(=O)OCC(O)COc1ccc(C(C)(C)c2ccc(OCC(O)COC(=O)C(=C)C)cc2)cc1` (stereo unspecified), for which the outcome was inactive. In the case of `CCCCCCOc1ccc(N)cc1`, the compound was classed as inactive.

With `Cc1noc(NS(=O)(=O)c2ccc(N)cc2)c1C`, the call was inactive. In the case of `CCCCCCC=O`, the compound was called inactive. Still for that read-out and setting: with `CCOC(=O)/C=C\C(=O)OCC` the entry was “inactive”. On to `C=CCNCC=C`, for which the result was inactive. As for `CC/C=C\CCOC(=O)c1ccccc1O`, the result was inactive. For the compound `CC(=O)OCCc1ccccc1`, the result was inactive. On to `C=C(C)C1CC=C(C)CC1` (stereo unspecified), for which the compound was called inactive. As to `CCCC(CC)c1ccccc1` (stereo unspecified), the result was inactive.

Take `Nc1ccc(C(=O)OCCCOC(=O)c2ccc(N)cc2)cc1`: the compound was classed as inactive.

The values above are taken from PubChem BioAssay (EPA / NIEHS).
